# Platelet DG rel – platelet dense granule release activity | human platelet-rich plasma, SFLLRN dense granule ATP release, luminescence | inhibition, %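 (compounds screened at 7.5 µM in platelet-rich plasma)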 | actives 0.22% (n = 300,000) | AID 1663;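 active = mean replicate score, as percent of positive control, at or above 50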
# HIF act – HIF pathway transcriptional activation | activation, % at 7.5 µM (by protocol) | AID 1910 | actives 0.32% (n = 300,000) | U2OS HRE-luciferase reporter, luminescence; normalized: DMSO 0%, desferrioxamine 100%;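 active = mean activation of at least 10% of the iron chelator positive control signal, with at least half of replicates also reaching 10%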
# pCIP destab – compounds decreasing mouse p/CIP protein stability | F442A p/CIP-EGFP cells, EGFP fluorescence, 16 h | decrease of EGFP signal, % at 10 µM | actives 0.01% (n = 290,000) | AID 1984;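 active = EGFP signal decrease of at least 30% at 10 µM or well 3 SD below plate mean, unless failing retest; inactive = the rest, including hits failing retest or dose response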
# PolyA inhibitor – yeast polyadenylation inhibition; S. cerevisiae SKY197-pL101 polyadenylation reporter, beta-gal luminescence; efflux-impaired pdr1/pdr3 knockout yeast; score 100 = 6 SD above DMSO; activity score, % at 12 µM; actives 0.02% (n = 300,000);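 active = lowest replicate activity score at least 50, where 100 means six control SD above control mean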;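 note: yeast exposed to compound for 9 h at 30 °C; higher score means more reporter readthrough which indicates perturbed polyadenylation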
# AHR act – activators of human aryl hydrocarbon receptor; P35869; AHR-responsive luciferase reporter cells, luminescence; activation, % at 5 µM; actives 2.5% (n = 320,000); in the data active = activation above about 47%;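 note: 0% = vehicle wells and 100% = reference agonist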
# Target sequence (P35869 whole entry, looked up): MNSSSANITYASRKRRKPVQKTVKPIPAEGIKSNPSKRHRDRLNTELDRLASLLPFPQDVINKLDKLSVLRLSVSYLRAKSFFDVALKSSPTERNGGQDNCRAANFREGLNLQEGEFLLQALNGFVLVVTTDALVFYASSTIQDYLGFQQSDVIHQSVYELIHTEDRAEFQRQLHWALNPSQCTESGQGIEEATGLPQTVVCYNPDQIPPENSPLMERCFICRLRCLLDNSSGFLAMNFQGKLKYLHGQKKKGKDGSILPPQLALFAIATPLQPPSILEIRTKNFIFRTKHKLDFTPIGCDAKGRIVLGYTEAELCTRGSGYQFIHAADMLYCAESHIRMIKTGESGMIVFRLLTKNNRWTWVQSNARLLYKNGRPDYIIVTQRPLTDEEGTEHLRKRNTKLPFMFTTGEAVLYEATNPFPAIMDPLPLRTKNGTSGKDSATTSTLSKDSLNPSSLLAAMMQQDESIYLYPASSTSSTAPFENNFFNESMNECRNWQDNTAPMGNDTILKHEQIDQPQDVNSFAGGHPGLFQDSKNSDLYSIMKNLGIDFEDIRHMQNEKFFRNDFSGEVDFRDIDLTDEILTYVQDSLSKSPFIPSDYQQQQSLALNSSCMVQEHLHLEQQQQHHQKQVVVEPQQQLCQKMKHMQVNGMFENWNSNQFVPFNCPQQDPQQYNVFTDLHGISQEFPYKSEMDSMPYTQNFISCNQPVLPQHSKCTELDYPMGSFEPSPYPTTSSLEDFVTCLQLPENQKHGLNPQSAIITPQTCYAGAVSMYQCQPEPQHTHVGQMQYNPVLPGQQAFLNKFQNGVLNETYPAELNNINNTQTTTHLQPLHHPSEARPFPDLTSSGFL
# * = called active by the depositor; nt = no result shown. A selection: hits, their analogues and other compounds. The true share with any hit is near 2.8%.
SMILES,Platelet DG rel,HIF act,pCIP destab,PolyA inhibitor,AHR act
Oc1cccc(Nc2nc(NCC3CCCO3)c3ccccc3n2)c1 (stereo unspecified),0,0,-11,12,79*
Nc1nc(NC(=O)c2ccccc2)nn1-c1ccccc1,-13,1,-5,-14,17
COC(=O)NN=C1CCC(c2ccccc2)CC1 (stereo unspecified),nt,nt,-4,nt,nt
CCC(C)NC(=O)CN1C(=O)NC2(CCc3ccccc3C2)C1=O (stereo unspecified),-3,-1,2,-17,-1
NC1=NC(=Nc2ccccc2)c2ccccc21,0,0,9,-9,-5
O=C(Nc1ccc(Cl)cc1)Nc1ccccc1C(=O)O,53*,0,-6,-9,0
CN(C)c1ccc(/C=N/NC(=O)c2ccccc2)cc1,18,2,-10,16,47*
CN(CC(=O)Nc1ccc(Cl)c(C(F)(F)F)c1)C(=O)c1ccc2c(c1)NC(=O)CS2,nt,nt,nt,nt,3
CCN(CC)CCn1c2ccccc2c2n[nH]c(=S)nc21,15,1,1,17,9
CC(=O)c1cccc(N2C(=NC(=O)COc3ccccc3)SC3CS(=O)(=O)CC32)c1 (stereo unspecified),-8,0,-17,-8,-1
O=C(COc1ccccc1)Nc1cccc(-c2nc3ccccc3[nH]2)c1,2,2,0,-22,79*
Cc1[nH]c2ccccc2c1C(=O)COc1ccccc1F,-10,2,0,18,63*
O=C1c2ccccc2NC(c2ccc(-c3cccc(F)c3)o2)N1O (stereo unspecified),nt,nt,nt,nt,47*
Cc1cc(C)c2nc(SCC(=O)NNC(=O)c3ccco3)c(C)cc2c1,-1,-1,6,nt,12
CCN(CC)C(=O)Cn1cc(C(=O)C(=O)NCCc2c[nH]c3ccccc23)c2ccccc21,-3,0,4,1,1
CCNc1nc(CC)nc2c1oc1ccccc12,0,0,-8,-17,17
O=C(CCc1ccc(S(=O)(=O)N2CCOCC2)cc1)N/N=C/c1ccc(O)c(O)c1O,15,0,-15,-7,7
O=C(/C=C/c1cccs1)Nc1cccnc1,-2,4,-7,9,56*
CCc1nc2c(sc3nc4c(cc32)COC(C)(C)C4)c(=O)n1Cc1ccco1,-6,0,0,-3,53*
CCOc1ncccc1C(=O)Nc1cc(S(=O)(=O)N2CCCCC2)ccc1C,nt,nt,nt,nt,7
CCN(CC)CCNC(=O)c1ccc2c(c1NCCO)C(=O)c1ccccc1C2=O,4,0,36*,-9,-12
O=C(NCCC1CCCCN1S(=O)(=O)c1ccccc1)C(=O)Nc1ccc(F)cc1F (stereo unspecified),4,1,nt,0,6
C=CCc1cc(C)ccc1OCCn1ccnc1,3,2,-10,13,23
Cc1nnc(SCC(=O)NCc2ccc3c(c2)OCO3)s1,11,0,-4,16,2
CCOc1cccc(C(=O)Nc2ccncc2)c1,2,0,-23,11,37
SMILES,Platelet DG rel,HIF act,pCIP destab,PolyA inhibitor,AHR act
CCCSc1ccc(C(=O)Nc2ccc(Cl)cc2)cn1,1,4,-10,10,60*
O=C(N/N=C/c1cc2c(cc1Br)OCO2)c1cccnc1,9,0,15,-7,48*
CCCSC1=N/C(=C\C=C\c2ccco2)C(=O)S1,-6,0,-10,6,-2
COc1cc(OC)cc(C(=O)Nc2cccnc2)c1,-2,0,-2,-12,59*
O=C(O)c1cccc(NC(=O)c2ccccc2NC(=O)c2ccco2)c1,0,0,5,6,0
COc1ccccc1-c1nc2c3ccccc3nc(=S)n2[nH]1,-4,1,-2,3,68*
COc1cc(-c2nc3c4ccccc4nc(=S)n3[nH]2)cc(OC)c1OC,-8,-1,-11,-3,71*
COc1cc(NC(C)=O)ccc1NC(=O)c1cc2ccccc2o1,-13,2,-13,-4,3
COC(=O)c1ccccc1C(=O)N(c1ccccc1)c1ccccc1,7,-1,nt,-15,-1
O=C(O)c1ccc(N=Nc2c(O)[nH]c3ccccc23)cc1,133*,-2,0,-6,10
Oc1c(CN2CCc3ccccc3C2)cc(Cl)c2cccnc12,-19,50*,9,8,4
CCCCC(=O)Nc1nn(CCC)c2nc3ccccc3cc12,nt,nt,-11,-8,47*

# Screening results as filed in PubChem.
